Assay results from PubChem BioAssay (Tox21).
Several values for one entry are separate records, joined by “and”; a condition that tells them apart may be missing. Equal entries are not always repeated. Inconclusive results are not listed. A number with no mark means an inactive call. Activity calls are given as the source filed them. Calls come from the whole dose curve; as a rule, active = well fitted cell-killing curve with a large enough effect in the repeat runs; inconclusive = weak or mixed curves, or effect the other way; inactive = flat fitted curve, though single readings scatter.

test: qHTS assay to identify small molecule antagonists of the estrogen receptor alpha (ER-alpha) signaling pathway using the BG1 cell line in the presence of 0.1 nM 17-beta-estradiol - cell viability counter screen (AID 1259241); conditions: VM7Luc4E2 (BG1) viability, CellTiter-Fluor protease, 22 h, 0.1 nM estradiol agonist added; series mostly up to 92.4 µM; activity change, negative = cytotoxicity: at the top concentration; note: nearly all actives have a fitted effect of over 40% in size
Description: National Center for Advancing Translational Sciences [NCATS]
NIH Chemical Genomics Center [NCGC]
U.S. Environmental Protection Agency [EPA]
National Institutes of Environmental Health Sciences [NIEHS]
National Toxicology Program [NTP]
U.S. Food and Drug Administration [FDA]
Estrogen receptor (ER), a member of the nuclear hormone receptor plays an important role in development, metabolic homeostasis and reproduction. Two subtypes of ER, ER-alpha and ER-beta, have similar expression patterns with some uniqueness in both types. Endocrine disrupting chemicals (EDCs) and their interactions with steroid hormone receptors like ER causes disruption of normal endocrine function. Therefore, it is important to understand the effect of environmental chemicals in ER signaling pathway. For identifying ER antagonists, VM7Luc4E2 cell line was used to screen against Tox21 compound libraries.
VM7Luc4E2 cell line (provided by Denison MS, University of California) endogenously express full-length ER-alpha and is stably transfected with a plasmid containing four estrogen responsive elements (ERE) upstream of a luciferase reporter gene. The current screening for identification of ER-alpha inhibitors against Tox21 compound libraries used lower concentration (0.1 nM) of 17beta-Estradiol as a stimulator. The cytotoxicity of the Tox21 compound libraries against VM7Luc4E2 cell line was tested by measuring live-cell protease activity using CellTiter-Fluor assay in the same wells.
Tox21 Assay Protocol Summary:
VM7Luc4E2 cells were cultured in phenol red free assay medium containing 10% charcoal stripped FBS for 5 days prior to the assay. The cells were dispensed at 4,000 cells/well in 4 uL of assay medium into white wall/solid-bottom 1536-well plates (Corning Life Sciences, Corning, NY) using a Multidrop Combi (ThermoFisher Scientific, Waltham, MA) dispenser. After the assay plates were incubated at 37C and 5% CO2 for 24 hr, 23 nL of compounds dissolved in DMSO, positive controls or DMSO only was transferred to the assay plates by a Pintool station (Kalypsys, San Diego, CA). The transfer of compounds was followed by the addition of 1 uL of 0.1 nM (final concentration) agonist (17beta-Estradiol)/assay medium using a Flying Reagent Dispenser (FRD, Aurora Discovery, San Diego, CA). The plates were incubated at 37C and 5% CO2 for 22 hr. For cytotoxicity assay, 1 uL of CellTiter-Fluor reagent (Promega Corporation, Madison, WI) was added to each well using the FRD and after 30 min incubation at 37C and 5% CO2, The fluorescence intensity was measured using ViewLux plate reader (PerkinElmer, Shelton, CT).
% is set by controls: 0 for no effect and ±100 for the full control effect; potency is the fitted concentration of half-maximal effect.

SMILES	activity change, negative = cytotoxicity	Potency
Oc1c(I)cc(Cl)c2cccnc12	-14% [at 42.5 µM]	–
O=C1C(c2[nH]c3ccc(S(=O)(=O)O)cc3c2O)=Nc2ccc(S(=O)(=O)O)cc21	-9.88%	–
CC(=O)CC(=O)Nc1ccc(S(=O)(=O)O)cc1	-0.264%	–
O=C(O)c1cc(O)c2ccccc2c1O	–	34.4 µM (active)
CC(C)(C)CC(C)(C)c1ccc(Nc2ccc(C(C)(C)CC(C)(C)C)cc2)cc1	4% [at 8.39 µM]	–
CCOc1ccc2ccccc2c1C(=O)N[C@@H]1C(=O)N2[C@@H]1SC(C)(C)[C@@H]2C(=O)O	1.34% [at 42.5 µM]	–
[Cu+]	-0.127%	–
CN(C)C(=O)COC(=O)Cc1ccc(OC(=O)c2ccc(N=C(N)N)cc2)cc1	1.36% [at 42.5 µM]	–
O=C(O)Cc1ccccc1Nc1c(Cl)cccc1Cl	–	inactive
Cc1ccc(N/N=c2\c(=O)cc/c(=N\Nc3ccc(S(=O)(=O)O)cc3)c2=O)c(C)c1	–	27.3 µM (active)
COc1cccc2c1C(=O)c1c(O)c3c(c(O)c1C2=O)C[C@@](O)(C(C)=O)C[C@@H]3O[C@H]1C[C@H](N)[C@H](O)[C@H](C)O1	–	30.8 µM (active) and 13.3 µM (active)
C[C@H]1NCc2cc(-c3ccc4c(=O)c(C(=O)O)cn(C5CC5)c4c3OC(F)F)ccc21	-0.503% [at 19 µM]	–
COc1cccc(OC)c1C(=O)O	7.47%	–
CC(C)(C)c1csc(-c2cc3cc(OCc4ccccc4CC(=O)O)ccc3o2)n1	-3.32%	–
CN(C)Cc1cc(C(C)(C)C)c(O)c(C(C)(C)C)c1	0.0583%	–
Cc1cccc2cccnc12	0%	–
C#C[C@]1(OC(C)=O)CC[C@H]2[C@@H]3CCC4=C/C(=N/O)CC[C@@H]4[C@H]3CC[C@@]21CC	1.47% [at 42.5 µM]	–
CCC(CC)(CC(=O)Nc1cccc(/C=C/c2nc(C3CCC3)cs2)c1)C(=O)O	4.51% [at 42.5 µM]	–
C#CC1(O)CC[C@H]2[C@@H]3CCC4=CCCC[C@@H]4[C@H]3CC[C@@]21C (stereo not given in full)	–	inactive
CCCCCCCCCCCC(=O)OCC(C)OC(=O)CCCCC(=O)O (stereo not given)	-1.58% [at 42.5 µM]	–

SMILES	activity change, negative = cytotoxicity	Potency
Cc1cc(-n2nc3ccc(Cl)cc3n2)c(O)c(C(C)(C)C)c1	-2.51% [at 42.5 µM]	–
CCCCC(CC)CN1CN(CC(CC)CCCC)CC(C)(N)C1 (stereo not given)	3.34% [at 42.5 µM]	–
ClCCl	0.546%	–
CCC(=O)C(=O)CC	-5.89%	–
CC1(C)CCC[C@]2(C)[C@H]3CCO[C@]3(C)CC[C@@H]12	4.16%	–
CCOC(=O)c1ccc(C2CCC(NC[C@H](O)COc3ccc(O)c(NS(C)(=O)=O)c3)CC2)cc1 (stereo not given in full)	-24.1%	–
C[Si](Cl)(c1ccccc1)c1ccccc1	0%	–
COC(=O)C1=C(C)NC(C)=C(C(=O)OCCN2CCN(C(c3ccccc3)c3ccccc3)CC2)C1c1cccc([N+](=O)[O-])c1 (stereo not given)	-10.9% [at 42.5 µM]	–
O=C(/C=C/c1ccccc1)OC/C=C/c1ccccc1	1.19%	–
O=C1c2ccccc2C(=O)N1SC1CCCCC1	–	inactive
CCCCCCCCCCOC(=O)c1ccccc1C(=O)OCCCCCCCC	4.29%	–
O=C(Oc1ccccc1)Oc1ccccc1	7.53%	–
COc1cc(C)ccc1O	-8.02%	–
CC(C)=CCNc1ncnc2c1ncn2[C@@H]1O[C@H](CO)[C@@H](O)[C@H]1O	-4.41% [at 42.5 µM]	–
O=S(=O)(O)c1ccc(N=Nc2c(O)ccc3ccccc23)cc1	–	54.5 µM (active)
CCCCCCCCCCCCCC[N+](C)(C)Cc1ccccc1	–	inactive
Cc1ccc(C(C)C)cc2c(C)ccc1-2	-7.59% [at 42.5 µM]	–
COc1cc(S(=O)(=O)O)c(C)cc1N=Nc1c(O)ccc2cc(S(=O)(=O)O)ccc12	–	21.7 µM (active)
CCCC[P+](C)(CCCC)CCCC	-3.02%	–
O[C@@H]([C@H](O)[C@H](O)CBr)[C@H](O)CBr	1.5%	–
